Where “and” joins values, the source holds several entries; their conditions need not be identical. Identical values can stand only once. More than one record can exist for a structure, and the calls need not agree. Calls of active or inactive are those of the source. The calls were made as follows: active = hit-call score of the fitted dose curve at least 0.9, where 1 is the maximum; inactive = score below 0.9.
How the values were obtained:
Conditions in all cases: mRNA level, 48 h; actives raise or lower the signal
[1] = read-out: Bcl-2 (BAD) gene, BAD (gene 572); test: LTEA_HepaRG_BAD: Life Technologies and Expression Analysis (LTEA) Assay for Bcl-2 (BAD) gene using HepaRG (AID 2283469)
How it was run: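 Activity values reflect up- or down-regulation of BAD mRNA in human HepaRG hepatic cells treated 48 h in serum-free medium, with eight-point half-log dosing capped at 100 uM and 0.5% DMSO vehicle.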

[2] = read-out: Bcl-2 (BAX) gene, BAX (gene 581); test: LTEA_HepaRG_BAX: Life Technologies and Expression Analysis (LTEA) Assay for Bcl-2 (BAX) gene using HepaRG (AID 2283470)
How it was run: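 Human HepaRG cells treated in duplicate for 48 h across eight concentrations (max 100 uM, 0.5% DMSO); BAX expression measured by qRT-PCR.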

[3] = read-out: adenosine kinase (ADK) gene, ADK (gene 132); test: LTEA_HepaRG_ADK: Life Technologies and Expression Analysis (LTEA) Assay for adenosine kinase (ADK) gene using HepaRG (AID 2283471)
How it was run: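 Differentiated HepaRG cells dosed 48 h in serum-free induction medium, 0.5% DMSO vehicle, eight half-log concentrations from 100 uM, in duplicate. ADK mRNA by TaqMan qRT-PCR normalised to ACTB, GAPDH, POLR2A; bidirectional fit versus DMSO.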

[4] = read-out: Alpha-fetoprotein (AFP) gene, AFP (gene 174); test: LTEA_HepaRG_AFP: Life Technologies and Expression Analysis (LTEA) Assay for Alpha-fetoprotein (AFP) gene using HepaRG (AID 2283472)
How it was run: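 Measures AFP mRNA change in HepaRG after 48 h chemical exposure (8 half-log concentrations, highest 100 uM, 0.5% DMSO). Fold change relative to DMSO, fitted in both directions.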

[5] = read-out: Apolipoprotein A-V (APOA5) gene, APOA5 (gene 116519); test: LTEA_HepaRG_APOA5: Life Technologies and Expression Analysis (LTEA) Assay for Apolipoprotein A-V (APOA5) gene using HepaRG (AID 2283474)
How it was run: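 HepaRG, 48 h chemical exposure in serum-free induction medium, 8-pt half-log series (top 100 uM), 0.5% DMSO vehicle, duplicates. Readout: APOA5 mRNA by qRT-PCR, housekeeping-normalized; bidirectional fit vs DMSO baseline.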

[6] = read-out: Apoptosis regulator Bcl-2 (Homo sapiens) (UniProt P10415); test: LTEA_HepaRG_BCL2: Life Technologies and Expression Analysis (LTEA) Assay for Bcl-2 gene using HepaRG (AID 2283475)
How it was run: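 Each chemical was tested in duplicate on HepaRG cultures held in serum-free induction medium for 48 h, highest concentration 100 uM with half-log dilutions. Transcript levels came from multiplexed qRT-PCR, normalised to housekeeping genes; activity was scored in either direction relative to DMSO.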

[7] = read-out: Bcl-2 (BID) gene, BID (gene 637); test: LTEA_HepaRG_BID: Life Technologies and Expression Analysis (LTEA) Assay for Bcl-2 (BID) gene using HepaRG (AID 2283476)
How it was run: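 Assay used HepaRG hepatic cells treated 48 h in serum-free medium with half-log dilutions from 100 uM. Endpoint: BID mRNA, qRT-PCR, normalized to ACTB/GAPDH/POLR2A.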

Caspase-3 (Homo sapiens) = Caspase-3 (Homo sapiens) (UniProt P42574); test: LTEA_HepaRG_CASP3: Life Technologies and Expression Analysis (LTEA) Assay for cysteine-aspartic acid protease (CASP3) using HepaRG (AID 2283477)
Chain of Caspase-3 (Homo sapiens) (P42574 whole entry, looked up): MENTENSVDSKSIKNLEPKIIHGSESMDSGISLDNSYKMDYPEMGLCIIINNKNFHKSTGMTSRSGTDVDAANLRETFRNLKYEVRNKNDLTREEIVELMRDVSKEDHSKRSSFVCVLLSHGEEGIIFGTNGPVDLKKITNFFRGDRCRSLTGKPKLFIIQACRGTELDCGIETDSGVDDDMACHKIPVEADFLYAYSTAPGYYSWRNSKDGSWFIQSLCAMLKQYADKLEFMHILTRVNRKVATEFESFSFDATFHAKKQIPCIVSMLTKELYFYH
How it was run: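 HepaRG, 48 h exposure, 8 conc. (top 100 uM, half-log steps, duplicate), 0.5% DMSO vehicle; qRT-PCR of CASP3 transcript, housekeeping-normalised (ACTB/GAPDH/POLR2A); bidirectional curve fit vs DMSO baseline.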

[8] = read-out: Cytochrome P450 (CYP1A2), CYP1A2 (gene 1544); test: LTEA_HepaRG_CYP1A2: Life Technologies and Expression Analysis (LTEA) Assay for Cytochrome P450 (CYP1A2) using HepaRG (AID 2283479)
How it was run: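 HepaRG, 48 h exposure, top 100 uM, half-log 8-pt, 0.5% DMSO vehicle, duplicates. Readout: TaqMan qRT-PCR of CYP1A2 mRNA, housekeeping-normalized (ACTB/GAPDH/POLR2A). Gain/loss fit relative to DMSO baseline.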

[9] = read-out: cysteine-aspartic acid protease (CASP8), CASP8 (gene 841); test: LTEA_HepaRG_CASP8: Life Technologies and Expression Analysis (LTEA) Assay for cysteine-aspartic acid protease (CASP8) using HepaRG (AID 2283480)
How it was run: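 Concentration-response in duplicate up to 100 uM (half-log steps, 0.5% DMSO) on differentiated HepaRG cultures for 48 h. Expression change of CASP8 mRNA is determined by TaqMan qRT-PCR with housekeeping-gene normalization.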

[10] = read-out: Cytochrome P450 (CYP2B6), CYP2B6 (gene 1555); test: LTEA_HepaRG_CYP2B6: Life Technologies and Expression Analysis (LTEA) Assay for Cytochrome P450 (CYP2B6) using HepaRG (AID 2283481)
How it was run: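 Read-out is CYP2B6 mRNA by TaqMan qRT-PCR, normalized to three housekeeping genes and fitted bidirectionally against 0.5% DMSO baseline. Human HepaRG cells received test chemicals for 48 h, top concentration 100 uM, half-log dilutions.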

[11] = read-out: Cytochrome P450 2C19 (Homo sapiens) (UniProt P33261); test: LTEA_HepaRG_CYP2C19: Life Technologies and Expression Analysis (LTEA) Assay for CYP2C19 using HepaRG (AID 2283482)
How it was run: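 HepaRG, 48 h chemical exposure, 8-pt half-log series from 100 uM in 0.5% DMSO, duplicates. Readout: CYP2C19 mRNA by TaqMan qRT-PCR, housekeeping-normalized. Bidirectional fit vs DMSO baseline; phenobarbital 1mM as induction control.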

CYP2C8 (gene 1558) = test: LTEA_HepaRG_CYP2C8: Life Technologies and Expression Analysis (LTEA) Assay for CYP2C8 using HepaRG (AID 2283483)
How it was run: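 This is a transcriptional endpoint in HepaRG cultures: 48 h exposure, highest concentration 100 uM. CYP2C8 mRNA is quantified by TaqMan qRT-PCR.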

CYP2C9 (gene 1559) = test: LTEA_HepaRG_CYP2C9: Life Technologies and Expression Analysis (LTEA) Assay for CYP2C9 using HepaRG (AID 2283484)
How it was run: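 Eight-point concentration-response (highest 100 uM, half-log dilutions) in HepaRG cells for 48 h; CYP2C9 expression by qRT-PCR normalized to ACTB, GAPDH, POLR2A. Bidirectional fit, DMSO baseline.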

CYP2E1 (gene 1571) = test: LTEA_HepaRG_CYP2E1: Life Technologies and Expression Analysis (LTEA) Assay for CYP2E1 using HepaRG (AID 2283485)
How it was run: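 Assay uses 48 h exposure of HepaRG hepatic cells, eight concentrations to 100 uM. Expression of CYP2E1 is quantified by TaqMan qRT-PCR with ACTB, GAPDH and POLR2A normalization; curves fitted in both directions relative to vehicle.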

CYP4A11 (gene 1579) = test: LTEA_HepaRG_CYP4A11: Life Technologies and Expression Analysis (LTEA) Assay for CYP4A11 using HepaRG (AID 2283486)
How it was run: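 CYP4A11 transcript levels were quantified by TaqMan qRT-PCR after HepaRG human liver cells were treated for 48 hours with test chemicals (top 100 uM, half-log dilutions, 0.5% DMSO). Gain or loss of signal was fitted relative to DMSO.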

[12] = read-out: Cytochrome P450 3A4 (Homo sapiens) (UniProt P08684); test: LTEA_HepaRG_CYP3A4: Life Technologies and Expression Analysis (LTEA) Assay for CYP3A4 using HepaRG (AID 2283487)
How it was run: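 Differentiated HepaRG cells in serum-free induction medium exposed in duplicate for 48 h to 8 half-log concentrations up to 100 uM in 0.5% DMSO. CYP3A4 mRNA measured by qRT-PCR normalized to ACTB, GAPDH and POLR2A; bidirectional fit versus DMSO.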

[13] = read-out: DNA damage-inducible transcript 3 (DDIT3), DDIT3 (gene 1649); test: LTEA_HepaRG_DDIT3: Life Technologies and Expression Analysis (LTEA) Assay for DNA damage-inducible transcript 3 (DDIT3) using HepaRG (AID 2283488)
How it was run: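 Eight-point concentration-response (100 uM highest, half-log dilutions) in HepaRG, 48 h, duplicate wells. Endpoint: qRT-PCR mRNA, normalized (ACTB, GAPDH, POLR2A), bidirectional fitting with DMSO as baseline.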

BCL2L11 (gene 10018) = test: LTEA_HepaRG_BCL2L11: Life Technologies and Expression Analysis (LTEA) Assay for Bcl-2 (BCL2L11) gene using HepaRG (AID 2283473)
How it was run: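 HepaRG, 48 h exposure, 8-pt half-log series from 100 uM in 0.5% DMSO, duplicates; qRT-PCR (Fluidigm TaqMan) for BCL2L11, housekeeping-normalized; bidirectional curve fit relative to DMSO baseline.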

[14] = read-out: Cytochrome P450 (CYP24A1), CYP24A1 (gene 1591); test: LTEA_HepaRG_CYP24A1: Life Technologies and Expression Analysis (LTEA) Assay for Cytochrome P450 (CYP24A1) using HepaRG (AID 2283478)
How it was run: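 qRT-PCR read-out: CYP24A1 transcript levels normalized to three housekeeping genes, bidirectional curve fits against 0.5% DMSO baseline. Human HepaRG cells treated 48 h with chemicals at eight concentrations from 100 uM in half-log steps.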

Measured: AC50

Chain of Cytochrome P450 2C19 (Homo sapiens) (P33261 whole entry, looked up): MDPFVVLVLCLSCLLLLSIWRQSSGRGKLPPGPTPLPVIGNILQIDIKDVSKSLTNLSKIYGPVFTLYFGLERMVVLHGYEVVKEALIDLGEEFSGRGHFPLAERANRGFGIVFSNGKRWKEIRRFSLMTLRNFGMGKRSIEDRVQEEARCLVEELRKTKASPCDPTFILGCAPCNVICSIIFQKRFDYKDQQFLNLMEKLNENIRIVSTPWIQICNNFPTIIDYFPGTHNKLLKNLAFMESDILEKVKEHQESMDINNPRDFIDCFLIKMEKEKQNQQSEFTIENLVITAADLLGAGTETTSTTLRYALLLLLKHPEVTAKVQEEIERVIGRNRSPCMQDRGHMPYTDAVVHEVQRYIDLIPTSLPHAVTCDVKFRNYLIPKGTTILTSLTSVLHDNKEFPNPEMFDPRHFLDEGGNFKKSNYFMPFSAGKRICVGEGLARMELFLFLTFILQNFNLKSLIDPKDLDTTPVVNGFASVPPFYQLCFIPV
Chain of Cytochrome P450 3A4 (Homo sapiens) (P08684 whole entry, looked up): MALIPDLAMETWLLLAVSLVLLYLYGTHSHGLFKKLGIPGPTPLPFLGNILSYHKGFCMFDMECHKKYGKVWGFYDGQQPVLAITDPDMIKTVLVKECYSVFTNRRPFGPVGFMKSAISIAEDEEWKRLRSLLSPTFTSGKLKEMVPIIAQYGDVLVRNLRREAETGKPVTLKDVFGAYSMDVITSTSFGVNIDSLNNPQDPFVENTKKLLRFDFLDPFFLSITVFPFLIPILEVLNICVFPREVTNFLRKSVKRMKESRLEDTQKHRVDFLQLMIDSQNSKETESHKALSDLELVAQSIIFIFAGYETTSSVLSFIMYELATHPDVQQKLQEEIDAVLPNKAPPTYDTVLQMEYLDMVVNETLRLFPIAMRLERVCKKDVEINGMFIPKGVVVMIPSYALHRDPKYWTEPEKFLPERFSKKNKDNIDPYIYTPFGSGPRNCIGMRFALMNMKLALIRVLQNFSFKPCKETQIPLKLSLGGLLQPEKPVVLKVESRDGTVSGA
Chain of Apoptosis regulator Bcl-2 (Homo sapiens) (P10415 whole entry, looked up): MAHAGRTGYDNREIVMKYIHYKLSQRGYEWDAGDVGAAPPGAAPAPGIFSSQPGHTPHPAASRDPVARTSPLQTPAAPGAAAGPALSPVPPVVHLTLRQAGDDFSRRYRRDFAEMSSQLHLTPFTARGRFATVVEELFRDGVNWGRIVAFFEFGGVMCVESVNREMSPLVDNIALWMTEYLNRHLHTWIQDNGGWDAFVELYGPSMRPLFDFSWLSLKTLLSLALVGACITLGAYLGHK

Cc1cc(Cl)ccc1OCC(=O)O
active: [8] 50 µM | [10] 25.5 µM | [11] 24.3 µM | CYP2C8 (gene 1558) 19.9 µM | CYP2E1 (gene 1571) 30.9 µM | CYP4A11 (gene 1579) 12 µM
not listed: BCL2L11 (gene 10018) | [14]
inactive: all other assays above

Oc1ccccc1-c1ccccc1
not listed: [14]
inactive: all other assays above

C=CCC1=C(C)C(OC(=O)C2C(C=C(C)C)C2(C)C)CC1=O (stereo unspecified)
inactive: [1] | [2] | [3] | [5] | [6] | [7] | Caspase-3 (Homo sapiens) | [8] | [9] | [11] | CYP2C8 (gene 1558) | CYP2C9 (gene 1559) | [12] | [13]
active: [4] 90.3 µM and 79.8 µM and 66.3 µM | [5] 0.000839 µM | [10] 12.1 µM and 90.6 µM and 11.7 µM | [11] 91.5 µM | CYP2C8 (gene 1558) 85.6 µM | CYP2C9 (gene 1559) 87.4 µM | CYP2E1 (gene 1571) 70.6 µM and 76.7 µM and 60.9 µM | CYP4A11 (gene 1579) 93.2 µM and 95.2 µM

CC1=C(C(=O)Nc2ccccc2)SCCO1
active: [5] 50 µM | [8] 50 µM | [10] 45 µM | CYP2E1 (gene 1571) 74.5 µM
not listed: BCL2L11 (gene 10018)
inactive: all other assays above

CC(C)(C)c1ccc(CSc2cnn(C(C)(C)C)c(=O)c2Cl)cc1
active: [2] 6.27 µM | [4] 2.47 µM | [5] 12 µM | [6] 2.89 µM | [8] 2.36 µM | [9] 12.8 µM | [10] 1.54 µM | [11] 28 µM | CYP2C8 (gene 1558) 22.5 µM | CYP2C9 (gene 1559) 13.4 µM | CYP2E1 (gene 1571) 1.48 µM | CYP4A11 (gene 1579) 1.75 µM | [12] 1.56 µM | [13] 2.06 µM
inactive: [1] | [3] | [7] | Caspase-3 (Homo sapiens)

Reference: PubChem BioAssay (EPA / NIEHS)
